Source: the supplement of paper PMC6555819

Columns and labels:
Assay in all cases: PBM binding z-score (relative to random genomic background probes); higher = stronger binding; sequences stand for … in GC…GCGATTGACAGCGTAGAATGAAGG
[1] = test system: FXR:RXRa (NR concentration 270 nM, RXRa partner concentration 90 nM)
How it was run: (§1)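 Custom Agilent 4×180K protein-binding microarrays carried double-stranded probes, each with a 34-nt variable region. These regions held direct-repeat seeds, single-nucleotide variants, half-site ablations and random human genomic background sequences. Ligand-free nuclear receptor dimers were incubated on the arrays for 1 h, antibodies against each partner (one per run) detected binding, and scanned fluorescence was regression-normalized. Binding z-scores take the random background probes as reference.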

[2] = test system: LXRa:RXRa (NR concentration 270 nM, RXRa partner concentration 90 nM)
How it was run: as §1

[3] = test system: LXRa homodimer (NR concentration 270 nM)
How it was run: as §1

[4] = test system: LXRb:RXRa (NR concentration 270 nM, RXRa partner concentration 90 nM)
How it was run: as §1

[5] = test system: LXRb homodimer (NR concentration 270 nM)
How it was run: as §1

[6] = test system: PPARa:RXRa (NR concentration 270 nM, RXRa partner concentration 90 nM)
How it was run: as §1

[7] = test system: PPARg:RXRa (NR concentration 180 nM, RXRa partner concentration 90 nM)
How it was run: as §1

[8] = test system: PPARg:RXRa 270nM:90nM, anti-RXR (NR concentration 270 nM, RXRa partner concentration 90 nM)
How it was run: as §1

[9] = test system: PPARg:RXRa 30nM:10nM, anti-RXR (NR concentration 30 nM, RXRa partner concentration 10 nM)
How it was run: as §1

[10] = test system: PPARg:RXRa 90nM:30nM, anti-RXR (NR concentration 90 nM, RXRa partner concentration 30 nM)
How it was run: as §1

Sequence	PBM binding z-score [1]	PBM binding z-score [2]	PBM binding z-score [3]	PBM binding z-score [4]	PBM binding z-score [5]	PBM binding z-score [6]	PBM binding z-score [7]	PBM binding z-score [8]	PBM binding z-score [9]	PBM binding z-score [10]
ATCTCTAGGTAAGGATAGTTCAGTGAATGCAAAT	0.343	0.874	0.613	0.271	0.693	0.427	0.279	0.182	0.215	0.134
TCATATAGGTAATACAGGTGTAAGTCGGCATCTA	1.11	1.19	0.352	0.876	0.401	1.28	1.06	2.23	3.93	3
GCTGCTAGGTCAGGGTGGTCAGCTAACGGGTACG	1.3	1.02	-0.198	0.35	-0.645	2.03	1.63	1.95	-0.181	1.09
ATGTCTAGGTAAAAGTTCAGTGAATCCCGAGGAT	0.745	1.33	1.16	0.843	0.542	3.76	7.03	6.9	5.57	7.4
CCGGCTAGGTCATGGTCAGCTAATCTACAGTATG	3.61	2.64	0.191	1.89	0.207	3.42	1.86	2.4	0.212	1.38
AATACAGGGTCATCGTAGGCCAGAGTCCGCACAG	7.16	6.35	2.6	4.52	1.21	5.96	6.83	5.83	2.39	4.51
CGAATGAGGGCATGAGTTGATAGCAAATGCCGAT	0.504	0.377	-0.461	0.209	-0.511	1.7	1.92	1.99	0.599	1.49
CGTCAAAGTTCAAGGTATCGTAACAGAAAGCAGC	5.48	5.39	2.28	3.16	1.03	4.38	3.83	4.59	1.75	3.38
TCATATAGGTAAACAGGTGGAAGTCCGTAAGTTA	0.72	0.64	0.229	0.692	0.0407	1.43	1.16	2.43	4.15	3.06
ATACCAACGTGATCGTGAGGTCGTTGATACTAAC	0.885	0.498	0.494	0.84	-0.123	0.65	0.385	-0.0479	-0.202	-0.163
GCTTGTTGGTCAGTAAAAGGTCACACACCGGTCG	3.14	4.29	4.58	4.04	1.25	4.42	3.2	4.25	2.37	4.03
